This note sets out measurements from PubChem BioAssay (NCATS).

Records with an inconclusive call do not appear. The source made the active and inactive calls. Calls come from the whole dose curve; as a rule, active = well fitted cell-killing curve with a large enough effect; inconclusive = small, poorly fitted or top-dose-only effect; inactive = no such curve, though single readings can be large or run the other way.
Potency is the fitted concentration of half-maximal effect.

This experiment is described as follows: Quantitative High-Throughput drug screen in 47 multiple myeloma cell lines against the NCATS MIPE library collection: JIM3_ECACC cell viability assay (AID 1918963; note: nearly all actives have a fitted effect of over 35% in size). The conditions noted are these: JIM3 myeloma viability, CellTiter-Glo ATP, 48 h; series mostly up to 45.8 µM; viability, percent of control: at the top concentration. An excerpt:
PI: Beverly A. Mock Ph.D.
Laboratory of Cancer Biology and Genetics,
Center for Cancer Research, National Cancer Institute,
National Institute of Health, Bethesda, Maryland
Drug resistance and disease progression are common in multiple myeloma (MM) patients, underscoring the need for new therapeutic combinations. […] We hypothesized that effective combinations would reduce MYC expression and enhance p16 activity. […] These preclinical data identify potentially useful drug combinations for evaluation in drug-resistant MM and reveal potential mechanisms of combined drug sensitivity.
Described herein is the primary MIPE qHTS used to cherrypick compounds. Validated compounds were then further tested for potential synergistic activiy.
[1] Peat TJ, Gaikwad SM, Dubois W, Gyabaah-Kessie N, Zhang S, Gorjifard S, Phyo Z, Andres M, Hughitt VK, Simpson RM, Miller MA, Girvin AT, Taylor A, Williams D, D'Antonio N, Zhang Y, Rajagopalan A, Flietner E, Wilson K, Zhang X, Shinn P, Klumpp-Thomas C, McKnight C, Itkin Z, Chen L, Kazandijian D, Zhang J, Michalowski AM, Simmons JK, Keats J, Thomas CJ, Mock BA. Drug combinations identified by high-throughput screening promote cell cycle transition and upregulate Smad pathways in myeloma. Cancer Lett. 2023 Aug 1;568:216284. doi: 10.1016/j.canlet.2023.216284. Epub 2023 Jun 24. PMID: 37356470; PMCID: PMC10408729.
SEQUENCE No. (e.g., 1, 2, 3, etc.); […] (e.g., Cells, Incubation, Reagent, etc.); VALUE and DESCRIPTION.
1; Cells; 5 uL; white, solid bottom 1536-well Greiner assay plate.
2; Compounds; 23 nL; Kalypsis pin tool (Wako USA) equipped with a 1536-well pin head to transfer to the assay plates.
3; Incubation; 48 hours; 37C incubation.
4; Reagent;5uL; CellTiter Glo (Promega).
5; Detector; 425V; Luminescence; Viewlux PerkinElmer.
NOTES (numbers refer to Sequence numbers above)
1. The cell-based screening methods employed in this study were like those previously published. Briefly, the corresponding myeloma cell lines were screened in 1,536-well plates with 500 cells, 5-uL per well for inhibition of cell viability (assessed by measuring ATP levels with CellTiterGlo).
2. NCATS MIPE 4.0 library of approved and investigational drugs were added using the Kalypsis pin tool. Wells treated with DMSO only for 100% viability and media only wells for 0% viability were used as controls.
3. The assay plates were covered and incubated for 48 hours in a 37C, 5% CO2 incubator with controlled humidity.
4. After 48 hours, CellTilter-GloTM luminescent substrate mix (Promega) reagent was added to the assay plate and plates we incubated for 5 min at room temperature.
5. Signal was measured as median relative luminescence units on a ViewLux (PerkinElmer) multiplate reader.
[1] Heske CM, Davis MI, Baumgart JT, Wilson K, Gormally MV, Chen L, Zhang X, Ceribelli M, Duveau DY, Guha R, Ferrer M, Arnaldez FI, Ji J, Tran HL, Zhang Y, Mendoza A, Helman LJ, Thomas CJ. Matrix Screen Identifies Synergistic Combination of PARP Inhibitors and Nicotinamide Phosphoribosyltransferase (NAMPT) Inhibitors in Ewing Sarcoma. Clin Cancer Res. 2017 Dec 1;23(23):7301-7311. doi: 10.1158/1078-0432.CCR-17-1121. Epub 2017 Sep 12. PMID: 28899971; PMCID: PMC6636827.
Background: ATP-based viability assays read luminescence as a measure of living cells.
`COc1cc2c(cc1OC)[C@@H]1Cc3ccc(OC)c(OC)c3CN1CC2`: the “viability, percent of control” value is 105% (inactive). Turning to `C[C@]12CCC3=C4CCC(=O)C=C4CC[C@@H]3[C@H]1CC[C@@]2(O)CC#N`, the “viability, percent of control” value was 130% (inactive).

Consider `CN1CCC(COc2cnc(-c3cccc(Cn4nc(-c5cccc(C#N)c5)ccc4=O)c3)nc2)CC1`, for which the Potency was 0.372 µM (active). Take `C[C@H]1COC2=C1C(=O)C(=O)c1c2ccc2c1CCCC2(C)C`: the Potency is 23.5 µM (active). On the same count and under the same terms, under `COc1ccc(-c2cc3nccn3c(Nc3ncccc3C(N)=O)n2)cc1OC` stands 1.05 µM (active). In the case of `C[C@H](CCC(=O)O)[C@H]1CC[C@H]2[C@H]3[C@@H](CC[C@]12C)[C@@]1(C)CC[C@@H](O)C[C@H]1C[C@@H]3O`, the “viability, percent of control” value was 99.3% (inactive). Still for that read-out and setting: under `NCC1CCC(C(=O)O)CC1` (stereo not given) stands 101% (inactive). `CN(C)CCOc1ccc(-c2nc(-c3ccc4c(c3)CCC4=NO)c(-c3ccncc3)[nH]2)cc1`: the Potency was 23.5 µM (active). Consider `Cc1nc(NC(=O)N2CCC[C@@H]2C(N)=O)sc1-c1csc(C(C)(C)C)n1`, for which the Potency is 5.9 µM (active). Regarding `CCC(=O)NCC[C@@H]1CCc2ccc3c(c21)CCO3`, the Potency was 13.2 µM (active). Regarding `CC[C@H](C)C(=O)O[C@H]1C[C@H](O)C=C2C=C[C@H](C)[C@H](CC[C@@H](O)C[C@@H](O)CC(=O)O)[C@H]21`, the “viability, percent of control” value is 108% (inactive).

As for `O=C(CO)N1CCC(c2[nH]nc(-c3ccc(Cl)cc3)c2-c2ccncn2)CC1`, the “viability, percent of control” value is 106% (inactive). Still for that read-out and setting: as for `N[C@@H](CC(=O)N1CCn2c(nnc2C(F)(F)F)C1)Cc1cc(F)c(F)cc1F`, the figure is 126% (inactive); as for `COc1cc2ncn(-c3cc(OCc4ccccc4S(C)(=O)=O)c(C#N)s3)c2cc1OC`, 90.3% (inactive). The same measure, in the same setting: under `CC1=C(C(=O)Nc2cc3cn[nH]c3cc2F)C(c2ccc(C(F)(F)F)cc2)CC(=O)N1` (stereo not given) stands 120% (inactive).

For `Cc1ccc(NC(=O)c2ccc(CN3CCN(C)CC3)cc2)cc1Nc1nc(-c2cccnc2)cs1`, the Potency is 14.8 µM (active). As to `CCCCCCCCCCCCCCCC(=O)O[C@H]1[C@@H](O)[C@@H](O)[C@@H]([C@H](NC(=O)[C@@H]2C[C@@H](CCC)CN2C)[C@H](C)Cl)O[C@@H]1SC`, the “viability, percent of control” value was 111% (inactive).

As for `O=S(=O)(NCCNCC=Cc1ccc(Br)cc1)c1cccc2cnccc12`, the Potency was 16.6 µM (active).

As to `CNC1CCC(N(Cc2cccc(-c3ccncc3)c2)C(=O)c2sc3ccccc3c2Cl)CC1` (stereo not given), the Potency is 10.5 µM (active). On the same count and under the same terms, under `CCCCn1c(=O)n(Cc2ccccc2F)c(=O)c2[nH]c(Cc3ccc(NC(C)=O)cc3)nc21` stands 23.5 µM (active). Consider `CCN(CC)CCCCNc1nc2cc(Cl)c(Cl)cc2nc1-c1ccc(-c2cccs2)s1`, for which the Potency is 8.33 µM (active). Same read-out and setting: as for `CC1(COc2ccc3c(c2)ncn3-c2ccc3cccc(N4CCC(N)CC4)c3n2)COC1`, the figure is 0.0118 µM (active); as for `CC(C)(O)CC(=O)NCCn1ccc2ncnc(Nc3ccc(Oc4cccc(C(F)(F)F)c4)c(Cl)c3)c21`, 23.5 µM (active). For `CCCCC(F)(F)[C@@]1(O)CC[C@H]2[C@H](CC(=O)[C@@H]2CCCCCCC(=O)O)O1`, the “viability, percent of control” value was 118% (inactive).

Regarding `CC(O)=C(C#N)C(=O)Nc1ccc(C(F)(F)F)cc1`, the Potency was 23.5 µM (active). Turning to `CCNC(=O)CCCC=CC[C@@H]1[C@H](C=CC(O)CCc2ccccc2)[C@@H](O)C[C@@H]1O` (stereo not given in full), the “viability, percent of control” value is 115% (inactive). Turning to `C=CCc1cccc(C=NNC(=O)CN2CCN(Cc3ccccc3)CC2)c1O`, the Potency was 23.5 µM (active). Regarding `OC[C@H]1O[C@@H](O[C@H]2[C@@H](O)[C@@](O)(CO)O[C@@H]2CO)[C@H](O)[C@@H](O)[C@@H]1O`, the “viability, percent of control” value was 102% (inactive).

Turning to `CCC[C@@H](NC(=O)[C@@H]1[C@H]2CCC[C@@H]2CN1C(=O)[C@@H](NC(=O)[C@@H](NC(=O)c1cnccn1)C1CCCCC1)C(C)(C)C)C(=O)C(=O)NC1CC1`, the Potency was 20.9 µM (active). On the same count and under the same terms, as for `CC(C)C[C@@H](N)[C@H](O)C(=O)N[C@H](C(=O)N[C@H](C(=O)N[C@@H](CC(=O)O)C(=O)O)C(C)C)C(C)C`, the figure is 20.9 µM (active). On the same count and under the same terms, under `CC1(C)CC(=O)c2c(C(F)(F)F)nn(-c3ccc(C(N)=O)c(NC4CCC(O)CC4)c3)c2C1` (stereo not given) stands 0.105 µM (active); under `CCCCC[C@H](O)C=C[C@H]1[C@H](O)CC(=O)[C@H]1CC=CCCCC(=O)O`, 20.9 µM (active); under `CC(C)CNc1ccnc(NCc2csc(-c3ccccc3)n2)n1`, 5.26 µM (active). Consider `O=C(O)C1=CO[C@@H](O[C@@H]2O[C@H](CO)[C@H](O)[C@H](O)[C@H]2O)[C@@H]2C(CO)=CC[C@H]12`, for which the “viability, percent of control” value was 133% (inactive). Same read-out and setting: as for `CC1CCN(c2cc(N3CCN(C)CC3)ccc2NC(=O)c2cc(C#N)c[nH]2)CC1`, the figure is 116% (inactive); as for `Cn1c(=O)c(-c2c(Cl)cccc2Cl)cc2cnc(Nc3cccc(C(=O)O)c3)nc21`, 135% (inactive). For the molecule `C[C@@H](N)c1ccc(C(=O)Nc2ccnc3[nH]ccc23)cc1`, the Potency was 20.9 µM (active). Same read-out and setting: as for `CCc1cccc(CC)c1NC(=O)N1Cc2[nH]nc(NC(=O)c3ccc(N4CCN(C)CC4)cc3)c2C1`, the figure is 4.69 µM (active). In the case of `O=c1cc(-c2ccc(O)c(O)c2)oc2cc(O)cc(O)c12`, the “viability, percent of control” value is 129% (inactive). Still for that read-out and setting: under `OCCn1cc(-c2ccc3c(c2)CCC3=NO)c(-c2ccncc2)n1` stands 102% (inactive).
